# Paper PMC8384837, “Expanding the binding specificity for RNA recognition by a PUF domain”
# Columns and labels:
# Experiment in all cases: yeast three-hybrid, YBZ-1, SC-Leu-His + 0.5 mM 3-AT, 4 days
# Conditions in all cases: tags: N-Gal4 AD-HA kept; label: inside an RPR1-promoter hybrid RNA with tandem MS2 sites; ssRNA
# PUM1 PUF domain R4-EFD = PUM1 PUF domain R4-EFD (Homo sapiens, UniProt Q14671 828-1176, N971E;H972F;Q975D)
# How it was run: (§1)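 The interaction score is the logarithmic change in variant frequency from input to selection. It uses log2, with a pseudocount of 1 for absent variants, and frequencies came from PCR-amplified, Illumina-sequenced repeat regions. The libraries were Pumilio-1 PUF domains randomized at the three base-contacting residues per repeat, co-expressed with matching RNA elements in strain YBZ-1 (LexA–MS2 coat fusion, HIS3 reporter). Plating lasted four days on SC-Leu (input) or SC-Leu-His + 0.5 mM 3-AT (selection).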
# PUM1 PUF domain R2-AKP = PUM1 PUF domain R2-AKP (Homo sapiens, UniProt Q14671 828-1176, N899A;Y900K;Q903P)
# How it was run: as §1
# PUM1 PUF domain R3-KSR = PUM1 PUF domain R3-KSR (Homo sapiens, UniProt Q14671 828-1176, C935K;R936S;Q939R)
# How it was run: as §1
# PUM1 PUF domain R8-RHD = PUM1 PUF domain R8-RHD (Homo sapiens, UniProt Q14671 828-1176, N1122R;Y1123H;Q1126D)
# How it was run: as §1
# PUM1 PUF domain R4-GQS = PUM1 PUF domain R4-GQS (Homo sapiens, UniProt Q14671 828-1176, N971G;H972Q;Q975S)
# How it was run: as §1
# PUM1 PUF domain R5-GLR = PUM1 PUF domain R5-GLR (Homo sapiens, UniProt Q14671 828-1176, C1007G;R1008L;Q1011R)
# How it was run: as §1
# PUM1 PUF domain R5-KRY = PUM1 PUF domain R5-KRY (Homo sapiens, UniProt Q14671 828-1176, C1007K;Q1011Y)
# How it was run: as §1
# PUM1 PUF domain R5-RLT = PUM1 PUF domain R5-RLT (Homo sapiens, UniProt Q14671 828-1176, C1007R;R1008L;Q1011T)
# How it was run: as §1
# PUM1 PUF domain R7-GSV = PUM1 PUF domain R7-GSV (Homo sapiens, UniProt Q14671 828-1176, S1079G;N1080S;E1083V)
# How it was run: as §1
# PUM1 PUF domain R7-QPG = PUM1 PUF domain R7-QPG (Homo sapiens, UniProt Q14671 828-1176, S1079Q;N1080P;E1083G)
# How it was run: as §1
sequence,measurement,setting,value
GGCUAGAACUAGUGGAUCCCCCGGCGCCCGGCGGCUCGAGCCCGGGUAAGUGUACAUAGUCUGCAUGCCGCCGGGCGCCAUGCCUGCAGGUCGACUCUAGAAAACAUG,binding signal,PUM1 PUF domain R4-EFD,2.47 log2 enrichment (interaction score)
GGCUAGAACUAGUGGAUCCCCCGGCGCCCGGCGGCUCGAGCCCGGGUAAGUGUAAAGAGUCUGCAUGCCGCCGGGCGCCAUGCCUGCAGGUCGACUCUAGAAAACAUG,binding signal,PUM1 PUF domain R2-AKP,3.58 log2 enrichment (interaction score)
GGCUAGAACUAGUGGAUCCCCCGGCGCCCGGCGGCUCGAGCCCGGGUAAGUGUAAGUAGUCUGCAUGCCGCCGGGCGCCAUGCCUGCAGGUCGACUCUAGAAAACAUG,binding signal,PUM1 PUF domain R3-KSR,1.19 log2 enrichment (interaction score)
GGCUAGAACUAGUGGAUCCCCCGGCGCCCGGCGGCUCGAGCCCGGGUAAGCGUAAAUAGUCUGCAUGCCGCCGGGCGCCAUGCCUGCAGGUCGACUCUAGAAAACAUG,binding signal,PUM1 PUF domain R8-RHD,5.28 log2 enrichment (interaction score)
GGCUAGAACUAGUGGAUCCCCCGGCGCCCGGCGGCUCGAGCCCGGGUAAGUGUAAUUAGUCUGCAUGCCGCCGGGCGCCAUGCCUGCAGGUCGACUCUAGAAAACAUG,binding signal,PUM1 PUF domain R3-KSR,4.1 log2 enrichment (interaction score)
GGCUAGAACUAGUGGAUCCCCCGGCGCCCGGCGGCUCGAGCCCGGGUAAGUGUAAAUAGUCUGCAUGCCGCCGGGCGCCAUGCCUGCAGGUCGACUCUAGAAAACAUG,binding signal,PUM1 PUF domain R4-GQS,2.47 log2 enrichment (interaction score)
same,binding signal,PUM1 PUF domain R5-GLR,1.61 log2 enrichment (interaction score)
same,binding signal,PUM1 PUF domain R4-EFD,2.17 log2 enrichment (interaction score)
GGCUAGAACUAGUGGAUCCCCCGGCGCCCGGCGGCUCGAGCCCGGGUAAGUGUCAAUAGUCUGCAUGCCGCCGGGCGCCAUGCCUGCAGGUCGACUCUAGAAAACAUG,binding signal,PUM1 PUF domain R5-KRY,4.04 log2 enrichment (interaction score)
same,binding signal,PUM1 PUF domain R5-GLR,2.62 log2 enrichment (interaction score)
same,binding signal,PUM1 PUF domain R5-RLT,2.62 log2 enrichment (interaction score)
GGCUAGAACUAGUGGAUCCCCCGGCGCCCGGCGGCUCGAGCCCGGGUAAGUUUAAAUAGUCUGCAUGCCGCCGGGCGCCAUGCCUGCAGGUCGACUCUAGAAAACAUG,binding signal,PUM1 PUF domain R7-GSV,2.83 log2 enrichment (interaction score)
same,binding signal,PUM1 PUF domain R7-QPG,4.67 log2 enrichment (interaction score)
